# 697 NFkB inh: inhibitors of the PMA/ionomycin-induced NF-kB reporter in 697 B cells | 697 B-cell NF-kB luciferase reporter, 16 h | inhibition, % at 4 µM | 0.33% of 330,000 active | AID 435022; in the data active means inhibition above about 35%
# Jurkat NFkB inh: inhibitors of the PMA/ionomycin-induced NF-kB reporter in Jurkat cells. PMA/ionomycin-induced NF-kB luciferase reporter, luminescence. inhibition, % at 4 µM. 0.53% of 330,000 active; in the data active means inhibition above about 50%
# COUP-TFII inh: NR2F2 (human) inhibition, primary screen; inhibition, % at 8.6 µM; P24468; 0.7% of 370,000 active; AID 686940; HEK293T NGFI-A luciferase reporter, luminescence;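 active means inhibition above a per-plate cutoff, mean inhibition of test wells between control levels plus 3 SD, cut at about 38% in these data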;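 further: cells cotransfected with COUP-TFII expression vector driving the NGFI-A reporter; 0% = median of COUP-TF2 test wells and 100% = reporter-only cells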
# Target sequence (P24468 whole entry, looked up): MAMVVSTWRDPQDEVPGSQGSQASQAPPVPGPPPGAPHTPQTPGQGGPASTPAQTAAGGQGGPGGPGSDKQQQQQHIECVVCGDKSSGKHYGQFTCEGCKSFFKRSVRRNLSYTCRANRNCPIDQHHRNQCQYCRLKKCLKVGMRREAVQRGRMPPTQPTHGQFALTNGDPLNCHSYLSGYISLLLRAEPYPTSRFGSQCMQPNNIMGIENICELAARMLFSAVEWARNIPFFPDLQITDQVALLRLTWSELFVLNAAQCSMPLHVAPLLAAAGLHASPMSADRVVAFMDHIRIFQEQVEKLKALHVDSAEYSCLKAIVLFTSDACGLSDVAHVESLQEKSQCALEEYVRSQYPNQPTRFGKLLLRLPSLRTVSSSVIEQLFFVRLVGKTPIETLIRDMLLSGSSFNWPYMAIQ
# Cardio protect: protects H9c2 cardiomyocytes from peroxide injury; H2O2 injury protection, ATPLite, 2 h; protection from H2O2 cell death, % at 20 µM; 0.63% of 360,000 active;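 active means compounds giving at least 50% protection of heart cells from peroxide-induced death in the single-dose screen, raw or plate-pattern-corrected value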;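 further: 0% = DMSO wells with peroxide and 100% = DMSO wells without peroxide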
# Gli-Sufu antag: Gli-Sufu pathway antagonism | Sufu-KO-LIGHT fibroblasts, Gli luciferase reporter luminescence | inhibition, % at 5 µM | 0.74% of 340,000 active | AID 588413;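 active means inhibition above about 55%, limit read from the data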;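 further: 0% = DMSO-treated cells and 100% = wells with medium but no cells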
# TAG inh: inhibitors of triacylglycerol accumulation; H9c2 cells, Nile Red lipid (TAG) fluorescence; cells loaded with 200 µM oleic acid; inhibition, % at 12.5 µM; 0.66% of 230,000 active; AID 651582;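 active means pattern-corrected inhibition of lipid staining of at least 50% with the nuclear-stain viability signal not falling by more than 50%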;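 further: 0% = DMSO wells and 100% = triacsin C control wells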
# Jurkat NFkB conf: inhibitors of the PMA/ionomycin-induced NF-kB reporter in Jurkat cells, retest | shares compounds with Jurkat NFkB inh | 27% of 2,700 active | inhibition, % at 4 µM | AID 435020 | Jurkat NF-kB luciferase, 16 h;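 active means inhibition reaching about 45% at 4 µM in either replicate, limit read from the data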;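 further: plate controls were PMA/ionomycin stimulated DMSO wells for no effect and unstimulated DMSO wells for full effect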
# Starred values were filed as active, the others as inactive; x = no result given. Sampled rows, rich in hits. Any-hit rate of the full collection: about 2.6%.
SMILES,697 NFkB inh,Jurkat NFkB inh,COUP-TFII inh,Cardio protect,Gli-Sufu antag,TAG inh,Jurkat NFkB conf
CC(C)c1ccc(NC(=O)c2csnn2)cc1,-175,-162,-34,-15,-70,x,-109
CC1=C(C(=O)OC2CCCCC2)C(c2ccc(F)cc2)NC(=O)N1 (stereo not drawn),-7,-5,12,-7,34,x,x
COCCCNC(=O)C[C@H]1C[C@@]2(C(=O)OC)C(=C[C@H](COCc3ccccc3)O[C@@H]2C)N(Cc2ccc3c(c2)OCO3)C1=O,x,x,-11,x,x,x,x
CCC(=O)N1CCc2cc(Br)c(S(=O)(=O)N3CCC(C(=O)NCCCOC(C)C)CC3)cc21,x,x,5,x,x,x,x
O=C(Nc1ccc(N2CCOCC2)cc1)c1ccc2nc(-c3ccco3)c(-c3ccco3)nc2c1,-11,-10,9,0,4,x,x
COc1ccc(-c2cc(-c3cc(C)ccc3O)[nH]n2)cc1,10,77*,-25,-8,43,-9,38
Cc1ccc(-c2nn(-c3ccccc3)cc2/C=N/NC(=O)c2ccncc2)o1,-76,-47,-51,44,-77,12,x
N#CC1=C(N)Oc2cc(N)ccc2C1c1cccnc1 (stereo not drawn),-7,14,2,27,-2,x,x
O=C(/C=C/c1ccc(Cl)cc1Cl)Nc1cccc(S(=O)(=O)NC2=NCCC2)c1,-79,-107,-13,-21,-55,14,x
COCc1[nH]nc2c1C(c1cccc(C(F)(F)F)c1)N(c1ccc(OC)cc1)C2=O (stereo not drawn),x,x,9,x,x,x,x
Cc1cccc(NC(=O)c2cc3ccccc3o2)c1,-50,-173,-54,-7,-88,x,-96
CSc1cc(-c2ccccc2)n(Cc2ccccc2Cl)c(=O)c1C#N,-28,64*,1,-14,0,43,9
COCc1[nH]nc2c1C(c1ccc(F)cc1)NC2=O (stereo not drawn),x,x,-30,x,x,x,x
COC(=O)[C@]12C[C@H](CC(=O)N3CCCC3)C(=O)N(CCC3=CCCCC3)C1=C[C@H](C(C)C)O[C@@H]2C1CC1,x,x,-8,x,x,x,x
COc1cc(CCC(=O)Nc2nnc(C)s2)cc(OC)c1OC,-36,52*,-1,2,-9,x,27
Cc1csc2sc(-c3ccnc(SCC(=O)NCc4ccccc4)n3)c(C)c12,-42,69*,2,2,-3,21,42
O=C(CCc1ccccc1-c1ccccc1CCNC(=O)COCc1ccccc1)NCc1ccccc1,x,x,3,x,x,x,x
CCN(C(=O)CSc1nnc(-c2cccnc2)n1Cc1ccco1)c1ccccc1C,x,x,7,x,x,x,x
COc1ccccc1NC(=O)OC1CC2CC1[C@H]1CCCCN1[C@H]2Cc1ccccc1 (stereo partly drawn),x,x,-4,x,x,x,x
O=C(NC1CCN(Cc2ccccc2)CC1)c1ccccc1,-13,-10,24,13,6,x,x
Cc1cc(NC(=O)CSc2nc(C3CC3)nc3sc(C)c(C)c23)no1,-55,51*,-20,-7,2,x,7
O=C(Cc1ccc(N2CCNC2=O)cc1)N1CCCC(Nc2ccc(F)c(F)c2)C1 (stereo not drawn),-53,63*,5,-2,-3,41,16
CCOc1ccc2c(c1)C(C)=CC(C)(C)N2S(=O)(=O)c1ccc(NC(C)=O)cc1,-156,56*,-68,0,65*,x,58*
COc1ccc(S(=O)(=O)NCc2ccccn2)cc1NC(=O)c1ccccc1,-3,43,17,2,36,x,x
COc1ccc(OCc2cc(/C=N\NC(=O)c3ccccc3)ccc2OC)cc1,-25,54*,-6,18,-2,2,18
SMILES,697 NFkB inh,Jurkat NFkB inh,COUP-TFII inh,Cardio protect,Gli-Sufu antag,TAG inh,Jurkat NFkB conf
CC(=O)c1ccc(Nc2nc(C(N)C3CCCCC3)cs2)cc1 (stereo not drawn),x,x,-4,-10,x,14,x
O=C(OC12CCCN(C1)/C(=C/c1cccc(Cl)c1)C2)C1CCCCC1 (stereo not drawn),x,x,-9,x,x,x,x
O=C(Nc1nc2ccc(F)cc2s1)c1cccs1,-238,-192,-32,-9,-71,14,-118
Cn1c(=O)[nH]c(=O)c2c1nc(CN1CCN(c3cccc(Cl)c3)CC1)n2Cc1ccccc1Cl,-31,57*,1,-5,7,-1,12
COc1ccc(-c2nc3c(Br)c(N)c(Br)cc3o2)cc1,-145,-181,x,-11,-67,x,-113
COc1cccc2sc(=NC(=O)CCS(=O)(=O)c3ccc(C)cc3)n(C)c12,16,-11,-7,-6,4,4,x
Cc1cc(N/N=C/c2cccc(Cl)c2)nc(NCc2ccccc2)n1,5,-1,-10,-16,31,x,x
Cc1ccc(Nc2nc(-c3ccc(O)c(O)c3)cs2)nc1,-34,53*,-17,x,64*,x,-1
COC(=O)c1ccc(-c2cc3onc(-c4ccccc4)c3c(=O)n2C)cc1,-66,-22,-6,-8,4,-12,x
CCOC(=O)c1sc(NC(=O)c2ccc(Cl)s2)cc1C,-113,-195,-46,-6,-101,3,-58
CCN(CC)C(=O)[C@H]1C[C@@H]2[C@H](C[C@@H](c3ccccc3)[C@H]1C)N(c1ccc(F)cc1)C(=O)N2CCCOc1ccccc1,x,x,6,x,x,x,x
O=C(COC(=O)c1ccc2c(c1[N+](=O)[O-])C(=O)c1ccccc1C2=O)NC1CC1,-12,3,2,-21,-9,-20,x
N=c1c2c(-c3ccccc3)c(-c3ccccc3)n(Cc3ccco3)c2ncn1CCCO,-16,56*,-4,-11,19,23,19
O=C(CSc1nc2ccccc2c(=O)[nH]1)N1CCN(S(=O)(=O)c2ccccc2)CC1,15,13,x,56*,11,x,x
O=C(Nc1nc2ccsc2c(=O)s1)c1ccc(Cl)cc1,-143,-199,-54,1,-63,7,-108
Cc1cc(C)cc(N/C(N)=N/c2nc(C)cc(C)n2)c1,-14,51*,29,-9,22,x,10
C(=C\c1ccccc1)/CSc1nnc(-c2ccccn2)n1Cc1ccco1,-30,50*,-4,-8,5,x,7
Cc1cc(/C=N/NC(=O)c2ccncc2)c(C)n1-c1ccccc1,-25,-3,-1,-5,-16,17,x
Cc1sc2ncnc(N3CCC(C(=O)NNC(=O)COc4ccc(Cl)cc4)CC3)c2c1C,x,x,22,0,-15,-19,x
Cc1c(CCC(=O)NCC(=O)NCC(=O)O)c(=O)oc2cc3oc4c(c3cc12)CCCC4,12,-14,-6,-3,9,x,x
O=C(CCc1nc2ccccc2[nH]c1=O)OCC(=O)N1CCc2ccccc21,1,9,8,8,-4,28,x
COc1ccccc1-c1nnc2sc(-c3ccc(N(C)C)cc3)nn12,-204,78*,-80,-5,55,x,47
COc1ccc(OC)c(/C=N/NC(=O)CCc2c(C)n[nH]c2C)c1,7,-17,2,-1,0,-6,x
COc1ccc(NC(=O)C(=O)NCC2CCCN2S(=O)(=O)c2ccc(C)cc2)cc1 (stereo not drawn),-170,76*,-56,-6,69*,38,64*

# Assay outcomes deposited in PubChem BioAssay by several laboratories.
